# Data from PubChem BioAssay (EPA / NIEHS).
# Records with an inconclusive call do not appear. Calls of active or inactive are those of the source. Rule for the calls, unless noted: active = hit-call score of the fitted dose curve at least 0.9, where 1 is the maximum; inconclusive = response in the unintended direction; inactive = score below 0.9.
# How the values were obtained:
# [1] = VALA_TUBIPS_Agonist_TubuleLength: VALA Sciences human iPS-derived Endothelial Tubule Formation (TUBIPS) Agonism Assay (AID 2284311)
# Procedure: VALA_TUBIPS_Agonist is a cell-based, multiplexed assay that uses human iPS-derived endothelial cells (iPSC). Measurements were taken 72 hours after chemical dosing in a 96-well plate.VALA_TUBIPS_Agonist_TubuleLength is the one of two assay components measured from the VALA_TUBIPS_Agonist assay. It is designed to make measurements of tubulogenesis, a form of morphology reporter, as detected with fluorescence intensity signals by HCS Fluorescent Imaging technology. This VALA_TUBIPS1 assay was designed to detect chemical activation of tubulogenesis, i.e. agonism.Data from the assay component VALA_TUBIPS_Agonist_TubuleLength was analyzed at the endpoint, VALA_TUBIPS_Agonist_TubuleLength, in the positive analysis fitting direction relative to DMSO as the negative control and baseline of activity. Using a type of morphology reporter, gain-of-signal activity can be used to understand developmental effects. To generalize the intended target to other relatable targets, this assay endpoint is annotated to the neurodevelopment intended target family, where the subfamily is tubulogenesis.
# This HUVEC-HDF assay was designed to detect chemical suppression of tubulogenesis, i.e. antagonism. […]
# [2] = VALA_MIGHUV2_CellCount: Viability Assessment in the VALA Sciences human Umbilical Vein Endothelial Cell Migration (MIGHUV) Assay, Area of Scratch Wound after Recovery (AID 2284314)
# Procedure: (§1) VALA_MIGHUV2_BCatenin is a cell-based, multiplexed assay that uses umbilical vein-derived endothelial cells (HUVEC). Measurements were taken 24 hours after chemical dosing in a 96-well plate.VALA_MIGHUV2_CellCount is the one of two assay components measured from the VALA_MIGHUV2 assay. It is designed to make measurements of viability, a form of viability reporter, as detected with fluorescence intensity signals by HCS Fluorescent Imaging technology. Data from the assay component VALA_MIGHUV2_CellCount was analyzed at the endpoint, VALA_MIGHUV2_CellCount, in the positive analysis fitting direction relative to DMSO as the negative control and baseline of activity. Using a type of viability reporter, loss-of-signal activity can be used to understand viability. To generalize the intended target to other relatable targets, this assay endpoint is annotated to the cell cycle intended target family, where the subfamily is cell count.
# (§2) Cells were seeded on 384-well microplates (day-0) at a density of 9000 cells per well for detection of wound area recovery or 4000 cells per well for detection of beta-catenin (CTNB) immunoreactivity and incubated in Endothelial Cell Growth Medium (CAI, San Diego; catalog 211-500). After 24 hours of culture, the HUVEC plates were scratched using a custom scratch head with the Bravo liquid handling system. This created a 'wound' area without cells in each well. […]
# [3] = VALA_MIGHUV2_Bcatenin: VALA Sciences human Umbilical Vein Endothelial Cell Migration (MIGHUV) Assay, Nuclear Translocation of beta-Catenin after Recovery (AID 2284315)
# Procedure, shortened: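 HUVEC (4000 cells/well) scratch-wounded, dosed within 30 min over 6 concentrations in triplicate, recovered 24 h. After fixation, Hoechst and anti-beta-catenin immunofluorescence imaged for nuclear CTNB. Gain of signal versus 0.1% DMSO.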
# [4] = VALA_MIGHUV2_WoundArea: VALA Sciences human Umbilical Vein Endothelial Cell Migration (MIGHUV) Assay, Area of Scratch Wound after Recovery (AID 2284316)
# Procedure: VALA_MIGHUV2_BCatenin is a cell-based, multiplexed assay that uses umbilical vein-derived endothelial cells (HUVEC). Measurements were taken 24 hours after chemical dosing in a 96-well plate.VALA_MIGHUV2_WoundArea is the one of two assay components measured from the VALA_MIGHUV2 assay. It is designed to make measurements of endothelial migration, a form of morphology reporter, as detected with fluorescence intensity signals by HCS Fluorescent Imaging technology. Data from the assay component VALA_MIGHUV2_WoundArea was analyzed at the endpoint, VALA_MIGHUV2_WoundArea, in the positive analysis fitting direction relative to DMSO as the negative control and baseline of activity. Using a type of morphology reporter, gain-of-signal activity can be used to understand developmental effects. To generalize the intended target to other relatable targets, this assay endpoint is annotated to the neurodevelopment intended target family, where the subfamily is migration.
# as §2, with “system.” for “system. This created a 'wound' area without cells in each well.”
# [5] = VALA_MIGHUV1_ScratchOnly_CellCount: Viability Assessment in the VALA Sciences human Umbilical Vein Endothelial Cell Migration (MIGHUV) Assay, Scratch Wound Inhibited Recovery (AID 2284327)
# Procedure: as §1, with “VALA_MIGHUV1_ScratchOnly” for “VALA_MIGHUV2_BCatenin”, “plate.VALA_MIGHUV1_ScratchOnly_CellCount” for “plate.VALA_MIGHUV2_CellCount”, “VALA_MIGHUV1_ScratchOnly” for “VALA_MIGHUV2”, “VALA_MIGHUV1_ScratchOnly_CellCount” for “VALA_MIGHUV2_CellCount”, “VALA_MIGHUV1_ScratchOnly_CellCount,” for “VALA_MIGHUV2_CellCount,”
# as §2, with “system.” for “system. This created a 'wound' area without cells in each well.”
# IYD (gene 389434) = experiment: CCTE_GLTED_hIYD: CCTE's human Iodotyrosine Deiodinase (xIYD) Inhibition Assay, Great Lakes Toxicology and Ecology Division (GLTED) Lab (AID 2284317);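 note: cell-free human IYD enzyme made in baculovirus insect cells; iodide freed from monoiodotyrosine measured by cerium arsenite color change at 420 nm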
# Procedure, shortened: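 Absorbance change at 420 nm from the iodide-catalysed cerium-arsenic reaction reports free iodide released by human IYD from monoiodotyrosine. Enzyme, substrate and chemical are incubated 3 h; loss of signal is fitted relative to DMSO baseline.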
# TTR (gene 7276) = experiment: CCTE_GLTED_hTTR_0.5uM: CCTE's human Transthyretin (hTTR) Inhibition Assay, with 0.5uM TTR, Great Lakes Toxicology and Ecology Division (GLTED) Lab (AID 2284320; active = hit-call score of the fitted dose curve at least 0.9, where 1 is the maximum; inactive = score below 0.9)
# Procedure, shortened: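 Cell-free displacement assay in which human TTR at 0.5 uM was incubated with test chemical for 2 h. Displacement of the ANSA probe was read by fluorescence at 380 nm excitation/475 nm emission. Loss of signal was fitted in the positive direction versus DMSO.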
structure (smiles),measurement,setting,value
Clc1ccc(Cl)c(Cl)c1,outcome,[1],inactive
O=P(OCCCl)(OCCCl)OCCCl,outcome,[1],inactive
same,outcome,[2],inactive
CO[C@@H]1[C@H](OC(=O)NC(=O)CCl)CC[C@]2(CO2)[C@H]1[C@@]1(C)O[C@@H]1CC=C(C)C,AC50,[3],1.29 nM (active)
same,outcome,[4],inactive
same,outcome,[5],inactive
Clc1ccc(C(c2ccc(Cl)cc2)C(Cl)(Cl)Cl)cc1,AC50,IYD (gene 389434),35200 nM (active)
CCNS(=O)(=O)C(F)(F)C(F)(F)C(F)(F)C(F)(F)C(F)(F)C(F)(F)C(F)(F)C(F)(F)F,AC50,TTR (gene 7276),1540 nM (active)
